According to PubChem BioAssay AID743269 (The Scripps Research Institute Molecular Screening Center, 2014):
The campaign covered roughly 370,000 compounds. About 2,400 (0.65%) were called active. The sample holds actives, similar compounds and a random draw of the others, so the mix is not that of the screen.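 How the source made its calls: active means inhibition above the screen-wide mean plus 3 SD (cut at about 13% in these data); inactive means the rest.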

What follows are compounds tested on HIV-1 integrase (with human LEDGF/p75) (assay: blockers of LEDGF/p75-dependent integrase strand transfer – biochemical, TR-FRET, high throughput, primary screen (AID 743269;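 further: signal is the Cy5 over europium emission ratio at 671 and 618 nm; 0% = plate median of compound wells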)). Details: TR-FRET IN-LEDGF/p75 DNA integration, Eu/Cy5; at 3.7 µM; stronger effect = higher value.

Q: How did the inhibition turn out when Cc1c(Cl)c([N+](=O)[O-])nn1Cc1ccc(C(=O)N/N=C\c2cc(Cl)ccc2O)o1 was run?
A: -2.68% (inactive)

Q: For CCCCCN1CCCCC(NC(=O)C(C)CCC)C1=O (stereo not drawn), which inhibition is on record?
A: -0.51% (inactive)

Q: How did the inhibition turn out when COc1ccc(CN2C/C(=C/c3ccccc3)N3C(=O)C[C@@H](c4ccccc4)N=C23)c(OC)c1 was run?
A: -1.46% (inactive)

Q: For Cc1cc(=O)[nH]c(SCC(=O)Nc2ccc(F)cc2F)n1, which inhibition is on record?
A: -4.09% (inactive)

Q: CCC(=O)c1c(CC)c2n3c1=CC[C@H]3CC(Br)C=2 (stereo partly drawn) was tested. Which inhibition did it give?
A: -2.29% (inactive)

Q: Cc1cc(C(=O)NN=C/C=C/c2ccco2)n[nH]1 was tested. Which inhibition did it give?
A: 15.1% (active)

Q: Which inhibition does the source give for COc1ccc2c(c1)CN1CN(CCc3ccccc3)S(=O)(=O)CC21 (stereo not drawn) here?
A: 3.16% (inactive)

Q: For COP(=O)(O)CNC(=O)OCc1ccccc1, which inhibition is on record?
A: 2.52% (inactive)

Q: How did the inhibition turn out when COC(=O)C[C@@H]1CC[C@@H]2[C@@H](COc3ccc(NC(=O)Nc4ccc(F)c(F)c4)cc3C(=O)N2C)O1 was run?
A: 0.03% (inactive)

Q: Cc1ccc(S(=O)(=O)N/N=C(\c2ccccc2)C2CC2)cc1 was tested. Which inhibition did it give?
A: 0.27% (inactive)

Q: With CCC(NC(=O)C1C2C=CC3(CN(Cc4ccccc4)C(=O)C13)O2)c1ccccc1 (stereo not drawn) as the compound, how does the inhibition read?
A: -1.5% (inactive)

Q: How did the inhibition turn out when COC(=O)[C@]12C[C@H](CC(=O)NCc3ccccc3)C(=O)N(CCC3=CCCCC3)C1=C[C@H](C(C)C)O[C@@H]2C1CC1 was run?
A: -3.27% (inactive)

Q: For CCCNC(=O)C1(C)CCN1C(=O)Cc1ccc(-c2ccccc2)cc1 (stereo not drawn), which inhibition is on record?
A: 0.51% (inactive)

Q: How did the inhibition turn out when COc1cccc(CNC(=O)C2CCCN(c3nc4ccccc4o3)C2)c1OC (stereo not drawn) was run?
A: 3.24% (inactive)

Q: Which inhibition does the source give for COc1ccc2c(c1)c(=Cc1ccc(N(C)C)cc1)c1cc(-c3ccccc3)[n+](C)n12 here?
A: 18.8% (active)

Q: With O=C(c1c[nH]c2ccccc12)N1CCC(Oc2cccnc2)CC1 as the compound, how does the inhibition read?
A: 8.82% (inactive)

Q: Which inhibition does the source give for CC(=O)O[C@@]1(C(C)=O)CCC2[C@H]3C=C(C)C4=CC(=O)CC[C@@]4(C)C3CC[C@]21C (stereo partly drawn) here?
A: -5.1% (inactive)

Q: Which inhibition does the source give for COc1ccnc(NC(=S)N2CCN(c3ncc(C(F)(F)F)cc3Cl)CC2)c1 here?
A: 4.7% (inactive)

Q: With C=CCn1c2ccccc2c2nnc(SC(CC)C(=O)Nc3nc(C)c(C(=O)OCC)s3)nc21 (stereo not drawn) as the compound, how does the inhibition read?
A: -2.02% (inactive)

Q: Cc1cc2nc3c(=O)[nH]c(=O)nc-3n(C[C@H](O)[C@H](O)[C@H](O)CO)c2cc1C was tested. Which inhibition did it give?
A: -0.23% (inactive)

Q: Which inhibition does the source give for COc1ccc(C(=O)CSc2n[nH]c(N)n2)cc1 here?
A: -3.51% (inactive)

Q: COc1ccc(Cn2ccc3ccc(-c4ccc5ccn(Cc6ccccc6C)c5c4)cc32)cc1 was tested. Which inhibition did it give?
A: -3.41% (inactive)

Q: How did the inhibition turn out when Cc1c(C(C)c2ccccc2O)[nH]c2ccccc12 (stereo not drawn) was run?
A: -2.27% (inactive)

Q: With Cc1cccc(NC(=O)C[C@H]2CC[C@H]3[C@@H](COc4ccc(NC(=O)Nc5ccccc5)cc4C(=O)N3C)O2)c1 as the compound, how does the inhibition read?
A: 1.61% (inactive)

Q: Oc1c(C=Nc2cccc3nsnc23)ccc2ccccc12 was tested. Which inhibition did it give?
A: 25.6% (active)

Q: How did the inhibition turn out when NS(=O)(=O)c1ccc(CCNC(=O)CN2C(=O)c3ccccc3S2(=O)=O)cc1 was run?
A: 4.15% (inactive)

Q: How did the inhibition turn out when CCOC(=O)c1ccc(NC(=O)c2c(N)n(C)c(=O)[nH]c2=O)cc1 was run?
A: -0.3% (inactive)

Q: Which inhibition does the source give for Fc1ccc2nc(COCc3nc4ccc(F)cc4[nH]3)[nH]c2c1 here?
A: 0.7% (inactive)

Q: How did the inhibition turn out when O=C(CCS(=O)(=O)c1ccccc1)Nc1ccc(Cl)c(Cl)c1 was run?
A: -0.44% (inactive)

Q: How did the inhibition turn out when CCOc1c(Br)cc(/C=C2\C(=O)N(CCC#N)N=C2C)cc1OC was run?
A: 36% (active)

Q: How did the inhibition turn out when CCOc1ccc(N(CC(=O)Nc2c(C)n(C)n(-c3ccccc3)c2=O)S(=O)(=O)c2ccc(Cl)s2)cc1 was run?
A: 2.7% (inactive)

Q: For CCCOc1ccc(Oc2c(Cl)cnn(Cc3cccc4ccccc34)c2=O)cc1, which inhibition is on record?
A: -4.41% (inactive)

Q: For c1ccc(C2=Nc3cccc4cccc(c34)N2)cc1, which inhibition is on record?
A: 15.3% (active)

Q: How did the inhibition turn out when O=C(Nc1nnc(-c2ccco2)o1)c1ccc(S(=O)(=O)N2CCOCC2)cc1 was run?
A: 27% (active)

Q: Cc1cccc(C(=O)OC(C)CN2CCCC2)c1 (stereo not drawn) was tested. Which inhibition did it give?
A: 1.96% (inactive)

Q: For COc1ccc(-n2c(COc3ccc(C)cc3)nnc2SCC(=O)Nc2ccc(Oc3ccccc3)cc2)cc1, which inhibition is on record?
A: -0.53% (inactive)

Q: How did the inhibition turn out when Brc1ccc(C2CC(c3ccccc3)=Nc3ccccc3N2)cc1 (stereo not drawn) was run?
A: 5.04% (inactive)

Q: N#Cc1ccc(OC[C@@H](O)CN2CCC(C(O)(c3ccccc3)c3ccccc3)CC2)c(F)c1 was tested. Which inhibition did it give?
A: 1.07% (inactive)

Q: For CCCNC(=O)Nc1ccc2c(c1)C(=O)N(C)[C@H]1CC[C@H](CC(=O)NCC3CCCCC3)O[C@@H]1CO2, which inhibition is on record?
A: -2.65% (inactive)

Q: With COC(=O)[C@]12C[C@H](CC(=O)NCc3cccs3)C(=O)N(CCc3ccc(OC)c(OC)c3)C1=C[C@H](C(C)C)O[C@@H]2C1CC1 as the compound, how does the inhibition read?
A: 4.37% (inactive)

Q: FC(F)(F)c1cccc(Cn2ccc3ccc(-c4ccc5ccn(Cc6ccccc6)c5c4)cc32)c1 was tested. Which inhibition did it give?
A: 3.37% (inactive)

Q: COC(=O)/C(C#N)=C/c1occc1C was tested. Which inhibition did it give?
A: 1.63% (inactive)

Q: Which inhibition does the source give for CC(C)N1CCCCC(NC(=O)c2ccc3ccccc3c2)C1=O (stereo not drawn) here?
A: 0.96% (inactive)

Q: For Cc1cc(C)c2nc(-c3ccco3)cc(C(=O)O)c2c1, which inhibition is on record?
A: 57.2% (active)

Q: How did the inhibition turn out when CC(=O)C1(C(=O)Nc2nccs2)CC(c2ccccc2C(F)(F)F)=NO1 (stereo not drawn) was run?
A: 1.17% (inactive)

Q: How did the inhibition turn out when CCOC(=O)[C@]12CCCCC/C=C\1N(Cc1ccc(OC)cc1)C(=O)[C@H]2CC(=O)N1CCOCC1 was run?
A: -1.27% (inactive)

Q: How did the inhibition turn out when CCC(c1ccc(NC(=O)OC(C)(C)C)cc1)c1cc(OC)cc(OC)c1 (stereo not drawn) was run?
A: -0.14% (inactive)

Q: O=C1Nc2ccccc2OC1CC(=O)N1CCCCCCC1 (stereo not drawn) was tested. Which inhibition did it give?
A: 0.2% (inactive)

Q: Which inhibition does the source give for COc1ccc(C(=O)C(C)OC(=O)c2cccc(S(=O)(=O)Nc3c(C)n(C)n(-c4ccccc4)c3=O)c2)cc1 (stereo not drawn) here?
A: 1.63% (inactive)

Q: How did the inhibition turn out when COc1ccccc1C1C(C#N)=C(N)Oc2c1c(-c1ccccc1)nn2-c1ccccc1 (stereo not drawn) was run?
A: 43.4% (active)

Q: How did the inhibition turn out when Cc1ccnc(NS(=O)(=O)c2ccc(NC(=O)c3ccc(S(=O)(=O)N4CCOCC4)cc3)cc2)n1 was run?
A: -0.6% (inactive)

Q: CC1(C(=O)NS(=O)(=O)c2ccc(C#N)cc2)CCN1C(=O)c1ccc(C2CCCCC2)cc1 (stereo not drawn) was tested. Which inhibition did it give?
A: -1.93% (inactive)

Q: For CN(C)Cc1cn(-c2ccc(-c3noc4c3C(=O)N(CC(=O)N3CCOCC3)CC4)cc2)nn1, which inhibition is on record?
A: -1.95% (inactive)

Q: For O=C(Cn1c(=O)n(Cc2ccco2)c(=O)c2ccccc21)NCC1CCCO1 (stereo not drawn), which inhibition is on record?
A: 2.8% (inactive)

Q: With Cc1ccsc1-c1cc(C(=O)O)c2c(ccc3ccccc32)n1 as the compound, how does the inhibition read?
A: 0.22% (inactive)

Q: How did the inhibition turn out when COc1ccc(-n2c(COc3ccccc3)nnc2SCC(=O)Nc2ccc3c(c2)OCO3)cc1 was run?
A: -0.67% (inactive)

Q: With CCCCCCCCNS(=O)(=O)/C=C/c1cc(C)ccc1CNC(=O)OC(C)(C)C as the compound, how does the inhibition read?
A: -0.25% (inactive)

Q: How did the inhibition turn out when Cc1ccc(-n2c(COc3ccccc3)nnc2SCC(=O)Nc2ccc3c(c2)OCCO3)cc1 was run?
A: -2.45% (inactive)

Q: How did the inhibition turn out when CCOc1cccc(=O)c2c(C)n(CC3CCCO3)c(C)c12 (stereo not drawn) was run?
A: 19.8% (active)

Q: COc1ccc(Cn2cc(CN3[C@@H](CC(C)C)COc4cc(Br)ccc4S3(=O)=O)nn2)cc1 was tested. Which inhibition did it give?
A: 3.34% (inactive)

Q: With COc1ccc2[nH]c3c(C)c4cc[n+](C)cc4c(C)c3c2c1 as the compound, how does the inhibition read?
A: 28% (active)

Q: Which inhibition does the source give for Cc1ccc(C)c(NC(=O)CCS(=O)(=O)c2ccccc2)c1 here?
A: 1.44% (inactive)

Q: For COc1ccc(S(=O)(=O)N2CCCCC2)cc1C(=O)NC1CCS(=O)(=O)C1 (stereo not drawn), which inhibition is on record?
A: 19.8% (active)

Q: With Oc1cccc(/C=N/Nc2ccc(Cl)nn2)c1O as the compound, how does the inhibition read?
A: 18.5% (active)

Q: O=C(NC1CCCCN(Cc2cccc(C(F)(F)F)c2)C1=O)c1ccccc1I (stereo not drawn) was tested. Which inhibition did it give?
A: -1.97% (inactive)

Q: For CCCNC(=O)CSc1nc(Cc2ccccc2)nc2ccccc12, which inhibition is on record?
A: -2.65% (inactive)

Q: How did the inhibition turn out when CC(C)CSc1nnc(-c2cccnc2)n1Cc1ccccc1 was run?
A: 1.09% (inactive)

Q: Which inhibition does the source give for Cc1c(CC(=O)N2CCN(C(=O)C3COc4ccccc4O3)CC2)c(=O)oc2c(O)c(O)ccc12 (stereo not drawn) here?
A: 67.8% (active)

Q: CCOC(=O)C1=C(C)c2ccccc2OC1C(=O)OCC (stereo not drawn) was tested. Which inhibition did it give?
A: 0.5% (inactive)

Q: For CN(C)S(=O)(=O)c1cccc(C(=O)N/N=C\c2ccco2)c1, which inhibition is on record?
A: -0.56% (inactive)

Q: COC(=O)[C@@]12CCCCC=C1N(CCc1ccc(Cl)cc1)C(=O)[C@H]2CC(=O)NCc1ccc(OC)c(OC)c1 was tested. Which inhibition did it give?
A: 2.21% (inactive)

Q: For Clc1cc(NC2CCCCC2)ncn1, which inhibition is on record?
A: 21.7% (active)

Q: Which inhibition does the source give for O=S1(=O)c2c(NCc3ccco3)cccc2Oc2ccccc2CN1Cc1cn(Cc2cccc(C(F)(F)F)c2)nn1 here?
A: -4.08% (inactive)

Q: With Cc1ccc(OCc2nnc(SC/C=C/c3ccccc3)n2Cc2ccco2)cc1 as the compound, how does the inhibition read?
A: 1.59% (inactive)

Q: How did the inhibition turn out when CCOC(=O)C1CCN(C(=O)C(C)(C)NC(=O)Nc2ccc(F)c(F)c2)CC1 was run?
A: 3.2% (inactive)

Q: Cn1c(SCC(=O)N2CCCC2)nnc1-c1ccc2c(c1)OCO2 was tested. Which inhibition did it give?
A: 0.18% (inactive)

Q: How did the inhibition turn out when COCc1cc(C)nc2sc(C(=O)NC3CCCCC3)c(N)c12 was run?
A: 0.63% (inactive)

Q: COc1ccc(C2CC(c3cccs3)=NN2C(=O)COC(=O)c2cc3ccccc3cc2O)cc1OC (stereo not drawn) was tested. Which inhibition did it give?
A: 23% (active)

Q: Cc1csc(=O)n1CCC(=O)OCC(=O)Nc1ccc(N2CCOCC2)cc1 was tested. Which inhibition did it give?
A: 1.07% (inactive)

Q: With CN(C)[C@H]1CCN(c2cccc3c2S(=O)(=O)N2CC[C@H](C2)O3)C1 as the compound, how does the inhibition read?
A: 2.98% (inactive)

Q: With COC(=O)[C@]12C[C@H](CC(=O)NCCc3ccccc3OC)C(=O)N(Cc3ccco3)C1=C[C@H](C(C)C)O[C@@H]2C1CC1 as the compound, how does the inhibition read?
A: -0.43% (inactive)

Q: For CN(C(N)=NC(=O)/C=C/c1ccccc1)C(C#Cc1ccccc1)Cc1ccccc1 (stereo not drawn), which inhibition is on record?
A: 2.02% (inactive)

Q: With CN(CCc1ccccc1)C(=O)Cn1nc(-c2ccccc2)ccc1=O as the compound, how does the inhibition read?
A: -1.71% (inactive)
